Experimental data reported in PubChem BioAssay (Tox21).
Results filed as inconclusive are left out. Activity calls are given as the source filed them. Unless noted, the call rests on the fitted dose curve; in most records, active means well fitted curve in the direction sought with a large enough effect in the repeat runs; inconclusive means weak or mixed curves; inactive means no such curve, though single readings can be large; an effect the other way counts as inactive or inconclusive.

Assays:
[1] = qHTS assay for identifying genotoxic compounds that show differential cytotoxicity against isogenic chicken DT40 cell lines with known DNA damage response pathways - wild type cell line (AID 743012); further: nearly all actives have a fitted effect of over 60% in size; further: potency means the concentration at half of the fitted maximal effect
Summary of the method: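 Wild-type DT40 cells (300/well) exposed to compounds for 40 hours at 37 C/5% CO2. Viability read by CellTiter-Glo luminescence after 30 min at room temperature.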

[2] = qHTS assay for identifying genotoxic compounds that show differential cytotoxicity against isogenic chicken DT40 cell lines with known DNA damage response pathways - Rev3 mutant cell line (AID 743014); further: nearly all actives have a fitted effect of over 55% in size; further: potency means the concentration at half of the fitted maximal effect
[3] = qHTS assay for identifying genotoxic compounds that show differential cytotoxicity against isogenic chicken DT40 cell lines with known DNA damage response pathways - Rad54/Ku70 mutant cell line (AID 743015); further: nearly all actives have a fitted effect of over 60% in size; further: potency means the concentration at half of the fitted maximal effect
[4] = qHTS assay to identify small molecule antagonists of the androgen receptor (AR) signaling pathway - cell viability counter screen (AID 743033; further: nearly all actives have a fitted effect of over 45% in size; further: potency means the concentration at half of the fitted maximal effect)
[5] = qHTS assay to identify small molecule antagonists of the androgen receptor (AR) signaling pathway using the MDA cell line - cell viability counter screen (AID 743041; further: nearly all actives have a fitted effect of over 45% in size)
Summary of the method: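 Viability counter screen run alongside the AR antagonist reporter: cells seeded 5 h before compound, R1881 added, 16 h incubation at 37C without CO2, fluorescent CellTiter-Fluor signal quantified.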

[6] = qHTS assay to identify small molecule antagonists of the glucocorticoid receptor (GR) signaling pathway - cell viability counter screen (AID 720693); further: nearly all actives have a fitted effect of over 55% in size
[7] = molecular target: Androgen receptor (Homo sapiens) (UniProt P10275); assay: qHTS assay to identify small molecule antagonists of the androgen receptor (AR) signaling pathway (AID 743035; active means well fitted inhibition curve with a large enough effect in the signal ratio in the repeat runs, not every such curve was filed as active; the % refers to the signal ratio; further: potency means the concentration at half of the fitted maximal effect)
Sequence of Androgen receptor (Homo sapiens) (P10275 whole entry, looked up): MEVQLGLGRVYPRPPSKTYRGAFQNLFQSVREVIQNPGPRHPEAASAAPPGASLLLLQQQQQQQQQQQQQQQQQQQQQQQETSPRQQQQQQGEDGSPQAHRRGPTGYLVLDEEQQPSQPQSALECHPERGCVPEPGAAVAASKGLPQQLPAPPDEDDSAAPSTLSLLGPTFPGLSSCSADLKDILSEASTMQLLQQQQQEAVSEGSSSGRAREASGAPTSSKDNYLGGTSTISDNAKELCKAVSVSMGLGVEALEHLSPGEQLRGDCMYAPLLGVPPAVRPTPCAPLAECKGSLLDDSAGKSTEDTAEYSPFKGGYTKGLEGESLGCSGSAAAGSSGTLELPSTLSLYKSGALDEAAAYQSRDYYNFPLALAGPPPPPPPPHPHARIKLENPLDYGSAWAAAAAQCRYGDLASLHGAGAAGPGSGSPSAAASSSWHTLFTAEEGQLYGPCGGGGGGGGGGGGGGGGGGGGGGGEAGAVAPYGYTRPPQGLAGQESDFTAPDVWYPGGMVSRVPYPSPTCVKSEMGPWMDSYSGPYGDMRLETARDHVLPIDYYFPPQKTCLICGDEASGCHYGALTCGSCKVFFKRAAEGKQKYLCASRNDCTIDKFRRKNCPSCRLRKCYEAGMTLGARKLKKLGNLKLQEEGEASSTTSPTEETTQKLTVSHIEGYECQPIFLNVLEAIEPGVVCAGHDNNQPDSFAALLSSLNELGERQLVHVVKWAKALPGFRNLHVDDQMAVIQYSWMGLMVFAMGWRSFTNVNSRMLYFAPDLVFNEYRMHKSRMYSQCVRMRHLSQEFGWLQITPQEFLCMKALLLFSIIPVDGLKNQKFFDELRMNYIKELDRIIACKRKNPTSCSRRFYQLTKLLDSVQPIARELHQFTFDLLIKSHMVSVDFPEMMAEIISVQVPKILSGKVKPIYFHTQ
Summary of the method: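 HEK293 cells stably carrying UAS-beta-lactamase reporter, 2,000/well, given compounds plus R1881 agonist and incubated 16 h at 37C. LiveBLAzer B/G FRET substrate then added for 2 h at room temperature before fluorescence reading.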

[8] = molecular target: Androgen receptor (Homo sapiens) (UniProt P10275); assay: qHTS assay to identify small molecule agonists of the androgen receptor (AR) signaling pathway (AID 743036; active means well fitted activation curve with a large enough effect in the signal ratio in the repeat runs, with a control signal flat, not every such curve was filed as active; the % refers to the signal ratio)
Summary of the method: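 Activation was read as beta-lactamase FRET signal from LiveBLAzer B/G substrate, added for 2 h at room temperature. Before that, GeneBLAzer AR-UAS-bla GripTite (HEK293) cells had 16 h compound exposure at 37C.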

[9] = molecular target: Androgen receptor (Homo sapiens) (UniProt P10275); assay: qHTS assay to identify small molecule agonists of the androgen receptor (AR) signaling pathway using the MDA cell line (AID 743040; further: nearly all actives have a fitted effect of over 20% in size)
Summary of the method: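 Luminescence from ONE-Glo, read after 30 min at room temperature, reflects MMTV-driven luciferase in MDA-kb2 cells (AR- and GR-responsive). Treatment lasted 16 h at 37C, 0% CO2.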

[10] = molecular target: Androgen receptor (Homo sapiens) (UniProt P10275); assay: qHTS assay to identify small molecule antagonists of the androgen receptor (AR) signaling pathway using the MDA cell line (AID 743042; further: nearly all actives have a fitted effect of over 55% in size)
Summary of the method: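 MDA-kb2 cells (human breast carcinoma, stably carrying an MMTV-luciferase reporter responsive to AR and GR) were plated at 3,000 cells/well and preincubated 5 hr at 37C, then given compound plus R1881 agonist for 16 h. ONE-Glo luminescence was read.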

Measured: Potency

Cc1coc2c1CCC(C)C2 (stereo not drawn)
inactive: [1] | [2] | [3] | [4] | [5]

CCCSP(=S)(OCC)Oc1ccc(Cl)cc1Cl (stereo not drawn)
inactive: [6] | [5]
active: [3] 61.1 µM

O=NN1CCCCC1
not listed: [6]
inactive: all other assays above

CCC1(c2ccccc2)C(=O)NC(=O)NC1=O
inactive: [1] | [2] | [3] | [4] | [5]

CC(N)=S
inactive: [1] | [2] | [3] | [4] | [5]

C=CCC1=C(C)[C@@H](OC(=O)[C@@H]2[C@@H](C=C(C)C)C2(C)C)CC1=O
active: [1] 15.4 µM | [2] 24.3 µM | [3] 15.4 µM
inactive: [4]

Cc1nc(N)nc(N)n1
not listed: [6] | [8] | [9]
inactive: all other assays above

ClC(Cl)Br
inactive: [1] | [2] | [3] | [4] | [5]

Cc1nnc2n1-c1sc(CCC(=O)N3CCOCC3)cc1C(c1ccccc1Cl)=NC2
inactive: [1] | [2] | [3] | [4] | [5]

O=[N+]([O-])c1cccc2cccnc12
inactive: [6] | [4] | [5]

N#CCNCC#N
inactive: [6] | [2] | [3] | [5]

CC1CCCCC1NC(=O)Nc1ccccc1 (stereo not drawn)
inactive: [6] | [4] | [5]

CC(COc1ccc(Oc2ccccc2)cc1)Oc1ccccn1 (stereo not drawn)
active: [3] 61.1 µM
not listed: [1] | [2] | [7]
inactive: all other assays above

O=CNC(N1CCN(C(NC=O)C(Cl)(Cl)Cl)CC1)C(Cl)(Cl)Cl (stereo not drawn)
active: [2] 61.1 µM | [7] 6.16 µM
not listed: [1] | [3]
inactive: all other assays above

Clc1cccc(N2CCNCC2)c1
inactive: [6] | [4] | [5]

Nc1n[nH]c(N)n1
inactive: [6] | [2] | [4] | [5]

N#CC(CCc1ccc(Cl)cc1)(Cn1cncn1)c1ccccc1 (stereo not drawn)
inactive: [8] | [9]
active: [1] 13.7 µM | [2] 13.7 µM | [3] 13.7 µM | [4] 49 µM

COP(=S)(OC)Oc1c(Cl)cc(C)cc1Cl
inactive: [6] | [4] | [5]

CCCCCCI
not listed: [6]
inactive: all other assays above

CCOP(=S)(OCC)SCSP(=S)(OCC)OCC
active: [1] 54.5 µM | [2] 61.1 µM | [3] 61.1 µM
inactive: [4] | [5]

CCC(C)(C)c1cc(-n2nc3ccccc3n2)c(O)c(C(C)(C)CC)c1
inactive: [7] | [8] | [10]

COc1ccc2c(c1OC)CN1CCc3cc4c(cc3C1C2)OCO4 (stereo not drawn)
inactive: [8] | [10]
